Data as given in PubChem BioAssay.
Several values for one entry are separate records, joined by “and”; a condition that tells them apart may be missing. Identical values can stand only once. Activity calls are given as the source filed them.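 How the source made its calls, unless noted: active means thallium flux through the channel raised or lowered by more than 3 SD from vehicle-only wells, actives on both sides; inactive means the rest.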

Key:
[1] = P. berghei load reduction in hepatocytes – cell-based, HepG2, luciferase luminescence, HepG2 viability, primary screen (AID 624349; in the data active means parasite load remaining mostly below about 12%, no sharp cut-off; inactive means mostly above about 10%;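 further: 100% = mean of DMSO negative control wells on the same plate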); details: P. berghei liver stage in HepG2, luciferase luminescence, concentration not given here; parasite load remaining: stronger effect = lower value; viability: measured here: HepG2 viability without parasites
[2] = signal quenchers or enhancers, Cy5 substrate/SSB – biochemical, NIH Clinical Collection, E. coli SSB, artefact control for HCV NS3 helicase inhibitor project (AID 743268; call rule not given here); details: Cy5-oligo bound E. coli SSB, fluorescence interference
[3] = tested on: Hepatitis C virus NS3 helicase; assay: blockers of NS3h binding to DNA – biochemical, fluorescence polarization, NIH Clinical Collection, primary screen (AID 743270; call rule not given here); details: NS3 helicase binding to Cy5-dT15 DNA, stronger effect = higher value, concentration not given here
[4] = target: Single-stranded DNA-binding protein (Escherichia coli (strain K12)) (UniProt P0AGE0); assay: SSB-ssDNA binding inhibitors – biochemical, fluorescence polarization, NIH Clinical Collection, counter-screen for HCV NS3 helicase inhibitor project (AID 743271; in the data active means inhibition above about 28%); details: E. coli SSB-DNA binding, stronger effect = higher value, concentration not given here
[5] = compounds distorting NS3 helicase fluorescence signal – biochemical, NIH Clinical Collection, artefact control for HCV NS3 helicase inhibitor project (AID 743272; call rule not given here;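 further: HCV NS3 helicase with a Cy5 labelled single stranded DNA probe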); details: fluorescence interference counterscreen, HCV NS3 helicase assay; stronger effect = lower value
[6] = viability loss with induced miR-34 in A549 – imaging, A549 dox-inducible miR-34, nuclei and caspase counts, primary screen (AID 1347080;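 active means compounds whose cell count with miR-34 switched on is under 0.7 times the count with it off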); details: A549 miR-34 inducible, Hoechst nuclei count, 48 h
[7] = galactose survival enhancers in mitochondrial complex I cybrids – cell-based, galactose medium, ATP luminescence, primary screen (AID 1645843;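 active means z-score of at least 1.8 in each of two replicates, scored against plate mean and spread of sample wells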;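 further: positive z means more ATP and so rescue of galactose-driven cybrid death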); details: complex I mutant cybrid cells, 72 h, stronger effect = higher value
F380Y = assay: BK channel mutant inhibitors and activators – cell-based, U2OS BacMam, thallium flux, beta subunits, selectivity assay, profiling panel (AID 1259406); details: U2OS BacMam BK variants, at 30 µM;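 further: initial slope of Thallos dye fluorescence rise after thallium is added; log ratio against the mean of 0.3% DMSO vehicle wells on the same plate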
F380Y/beta1 = assay: as above; details: U2OS BacMam BK variants, at 30 µM
F380Y/beta2Delta = assay: as above; details: U2OS BacMam BK variants, at 30 µM
F380Y/beta4 = assay: as above; details: U2OS BacMam BK variants, at 30 µM
[8] = target: Calcium-activated potassium channel subunit alpha-1 (Homo sapiens) + Leucine-rich repeat-containing protein 26 (Homo sapiens) (UniProt Q12791+Q2I0M4); assay: as above; details: U2OS BacMam BK variants, F380Y/Slo1WT/gamma1, at 30 µM
Sequence of Calcium-activated potassium channel subunit alpha-1 (Homo sapiens) + Leucine-rich repeat-containing protein 26 (Homo sapiens) (Q2I0M4 whole entry, looked up, one chain of several): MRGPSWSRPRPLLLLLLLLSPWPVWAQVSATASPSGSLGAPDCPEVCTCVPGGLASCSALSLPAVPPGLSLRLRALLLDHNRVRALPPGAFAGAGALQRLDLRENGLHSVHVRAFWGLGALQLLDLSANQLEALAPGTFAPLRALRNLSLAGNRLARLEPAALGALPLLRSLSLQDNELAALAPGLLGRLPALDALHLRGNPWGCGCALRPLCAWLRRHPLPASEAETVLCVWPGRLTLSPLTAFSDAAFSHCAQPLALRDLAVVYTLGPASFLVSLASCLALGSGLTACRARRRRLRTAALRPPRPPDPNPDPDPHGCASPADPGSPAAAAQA

R275C = assay: as above; details: U2OS BacMam BK variants, at 30 µM
R275C/beta1 = assay: as above; details: U2OS BacMam BK variants, at 30 µM
R275C/beta2Delta = assay: as above; details: U2OS BacMam BK variants, at 30 µM
R275C/beta4 = assay: as above; details: U2OS BacMam BK variants, at 30 µM
R275C/Slo1WT/beta2 = assay: as above; details: U2OS BacMam BK variants, at 30 µM
[9] = tested on: Neuropilin-2 / VEGF-C interaction (human); assay: small molecules blocking Neuropilin-2/VEGF-C interaction – biochemical, microplate binding format, z-score (AID 743281; call rule not given here); details: microplate NRP2/VEGF-C binding assay; stronger effect = lower value
[10] = modulation of C. elegans fzo-1 (AID 1259413; call rule not given here;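 further: fzo-1 mutant C. elegans worms in liquid wells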); details: C. elegans fzo-1 modulator screen, mean read-out; stronger effect = higher value
[11] = stronger effect = lower value, cell number ratio, induced over uninduced
[12] = measured here: relative caspase fold change +Dox/-Dox
[13] = measured here: total cells with miR-34 induction, stronger effect = lower value
[14] = measured here: total cells without miR-34 induction

CO[C@H]1/C=C/O[C@@]2(C)Oc3c(C)c(O)c4c(O)c(c(C=NN5CCN(C)CC5)c(O)c4c3C2=O)NC(=O)/C(C)=C\C=C\[C@H](C)[C@H](O)[C@@H](C)[C@@H](O)[C@@H](C)[C@H](OC(C)=O)[C@@H]1C
parasite load remaining [1]: 23.7% (inactive)
viability [1]: 94.3%
fluorescence ratio [2]: 0.107 (active)
inhibition [3]: -3.18% (inactive)
inhibition [4]: 3.34% (inactive)
fluorescence ratio [5]: 0.87 (inactive)
fold change [6, 11]: 0.888 (inactive)
fold change [6, 12]: 2.93
cell count [6, 13]: 9180
cell count [6, 14]: 10300
z-score [7]: -1.41 (inactive)
log fold change Tl+ flux (F380Y): 0.0886 (inactive)
log fold change Tl+ flux (F380Y/beta1): -0.0407 (inactive)
log fold change Tl+ flux (F380Y/beta2Delta): 0.125 (active)
log fold change Tl+ flux (F380Y/beta4): 0.0159 (inactive)
log fold change Tl+ flux [8]: -0.0449 (inactive)
log fold change Tl+ flux (R275C): -0.067 (inactive)
log fold change Tl+ flux (R275C/beta1): 0.00744 (inactive)
log fold change Tl+ flux (R275C/beta2Delta): -0.0205 (inactive)
log fold change Tl+ flux (R275C/beta4): 0.0765 (inactive)
log fold change Tl+ flux (R275C/Slo1WT/beta2): -0.0151 (inactive)

O=c1c(O[C@@H]2O[C@H](CO)[C@H](O)[C@H](O)[C@H]2O)c(-c2ccc(O)c(O)c2)oc2cc(O)cc(O)c12
parasite load remaining [1]: 108% (inactive)
viability [1]: 61.9%
fluorescence ratio [2]: 0.94 (inactive)
inhibition [3]: 1.98% (inactive)
inhibition [4]: 15.3% (inactive)
fluorescence ratio [5]: 1 (inactive)
z-score [9]: -0.00792 (inactive)
mean signal [10]: 249 (inactive)
log fold change Tl+ flux (F380Y): -0.00852 (inactive)
log fold change Tl+ flux (F380Y/beta1): -0.00723 (inactive)
log fold change Tl+ flux (F380Y/beta2Delta): -0.0335 (inactive)
log fold change Tl+ flux (F380Y/beta4): -0.027 (inactive)
log fold change Tl+ flux [8]: -0.0251 (inactive)
log fold change Tl+ flux (R275C): -0.00833 (inactive)
log fold change Tl+ flux (R275C/beta1): -0.0329 (inactive)
log fold change Tl+ flux (R275C/beta2Delta): 0.0189 (inactive)
log fold change Tl+ flux (R275C/beta4): 0.0212 (inactive)
log fold change Tl+ flux (R275C/Slo1WT/beta2): -0.0201 (inactive)

CN(CCO)CC(O)Cn1cnc2c1c(=O)n(C)c(=O)n2C (stereo not given) (tested in a mixture with another compound)
parasite load remaining [1]: 65% (inactive)
viability [1]: 66.2%
fluorescence ratio [2]: 0.97 (inactive)
inhibition [3]: -0.22% (inactive)
inhibition [4]: 0.39% (inactive)
fluorescence ratio [5]: 0.94 (inactive)
z-score [9]: -0.276 (inactive)
mean signal [10]: 208 (inactive)
fold change [6, 11]: 1.72 (inactive)
fold change [6, 12]: 0.852
cell count [6, 13]: 8830
cell count [6, 14]: 5120
z-score [7]: 0.47 (inactive)
log fold change Tl+ flux (F380Y): 0.0136 (inactive)
log fold change Tl+ flux (F380Y/beta1): 0.0124 (inactive)
log fold change Tl+ flux (F380Y/beta2Delta): -0.0171 (inactive)
log fold change Tl+ flux (F380Y/beta4): 0.017 (inactive)
log fold change Tl+ flux [8]: 0.0349 (inactive)
log fold change Tl+ flux (R275C): -0.0477 (inactive)
log fold change Tl+ flux (R275C/beta1): 0.0362 (inactive)
log fold change Tl+ flux (R275C/beta2Delta): -0.03 (inactive)
log fold change Tl+ flux (R275C/beta4): -0.00112 (inactive)
log fold change Tl+ flux (R275C/Slo1WT/beta2): 0.00717 (inactive)

C=C1/C(=C\C=C2/CCC[C@]3(C)[C@@H]([C@H](C)CCCC(C)(C)O)CC[C@@H]23)C[C@@H](O)C[C@@H]1O
parasite load remaining [1]: 39.1% (inactive) and 53.6% (inactive)
viability [1]: 72.4% and 142%
fluorescence ratio [2]: 0.98 (inactive)
inhibition [3]: 3.56% (inactive)
inhibition [4]: 2.21% (inactive)
fluorescence ratio [5]: 0.91 (inactive)
fold change [6, 11]: 1.03 (inactive) and 0.94 (inactive)
fold change [6, 12]: 1.63 and 1.45
cell count [6, 13]: 5100 and 8330
cell count [6, 14]: 4940 and 8850
z-score [7]: -0.805 (inactive)
log fold change Tl+ flux (F380Y): 0.103 (inactive)
log fold change Tl+ flux (F380Y/beta1): 0.0867 (inactive)
log fold change Tl+ flux (F380Y/beta2Delta): 0.0281 (inactive)
log fold change Tl+ flux (F380Y/beta4): 0.0801 (inactive)
log fold change Tl+ flux [8]: 0.0668 (inactive)
log fold change Tl+ flux (R275C): -0.0123 (inactive)
log fold change Tl+ flux (R275C/beta1): 0.0898 (active)
log fold change Tl+ flux (R275C/beta2Delta): 0.0428 (inactive)
log fold change Tl+ flux (R275C/beta4): 0.0602 (inactive)
log fold change Tl+ flux (R275C/Slo1WT/beta2): -0.0015 (inactive)

O=C(OC1C[C@@H]2CC3C[C@H](C1)N2CC3=O)c1c[nH]c2ccccc12 (stereo not given in full)
parasite load remaining [1]: 52.7% (inactive)
viability [1]: 72.3%
fluorescence ratio [2]: 1.02 (inactive)
inhibition [3]: -2.84% (inactive)
inhibition [4]: -2.76% (inactive)
fluorescence ratio [5]: 1 (inactive)
z-score [9]: -0.0143 (inactive)
mean signal [10]: 222 (inactive)
log fold change Tl+ flux (F380Y): 0.0495 (inactive)
log fold change Tl+ flux (F380Y/beta1): 0.0612 (inactive)
log fold change Tl+ flux (F380Y/beta2Delta): 0.0379 (inactive)
log fold change Tl+ flux (F380Y/beta4): 0.00589 (inactive)
log fold change Tl+ flux [8]: -0.004 (inactive)
log fold change Tl+ flux (R275C): -0.0531 (inactive)
log fold change Tl+ flux (R275C/beta1): 0.0632 (inactive)
log fold change Tl+ flux (R275C/beta2Delta): 0.00308 (inactive)
log fold change Tl+ flux (R275C/beta4): 0.022 (inactive)
log fold change Tl+ flux (R275C/Slo1WT/beta2): 0.011 (inactive)

CCC[C@@H]1C[C@@H](C(=O)N[C@H]([C@@H](C)O)[C@H]2O[C@H](SC)[C@H](O)[C@@H](O)C2O)N(C)C1 (stereo not given in full)
parasite load remaining [1]: 97.8% (inactive)
viability [1]: 91%
fluorescence ratio [2]: 0.98 (inactive)
inhibition [3]: -5% (inactive)
inhibition [4]: -3.53% (inactive)
fluorescence ratio [5]: 1.03 (inactive)
mean signal [10]: 237 (inactive)
log fold change Tl+ flux (F380Y): 0.0293 (inactive)
log fold change Tl+ flux (F380Y/beta1): -0.0324 (inactive)
log fold change Tl+ flux (F380Y/beta2Delta): 0.0245 (inactive)
log fold change Tl+ flux (F380Y/beta4): 0.0251 (inactive)
log fold change Tl+ flux [8]: 0.0541 (inactive)
log fold change Tl+ flux (R275C): -0.0022 (inactive)
log fold change Tl+ flux (R275C/beta1): -0.0579 (inactive)
log fold change Tl+ flux (R275C/beta2Delta): -0.0468 (inactive)
log fold change Tl+ flux (R275C/beta4): -0.0617 (inactive)
log fold change Tl+ flux (R275C/Slo1WT/beta2): -0.0428 (inactive)

C#C[C@]1(O)CC[C@H]2[C@@H]3CCC4=CC(=O)CC[C@@H]4[C@H]3CCC21C (stereo not given in full)
mean signal [10]: 236 (inactive)

CN(C)S(=O)(=O)c1ccc2c(c1)/C(=C\CCN1CCNCC1)c1ccccc1S2
parasite load remaining [1]: -2.22% (inactive)
viability [1]: 1.35%
fluorescence ratio [2]: 1.07 (inactive)
inhibition [3]: -0.45% (inactive)
inhibition [4]: 1.81% (inactive)
fluorescence ratio [5]: 0.96 (inactive)
fold change [6, 11]: 0.93 (inactive)
fold change [6, 12]: 1.32
cell count [6, 13]: 9850
cell count [6, 14]: 10600
z-score [7]: -0.06 (inactive)
log fold change Tl+ flux (F380Y): -0.0239 (inactive)
log fold change Tl+ flux (F380Y/beta1): -0.0463 (inactive)
log fold change Tl+ flux (F380Y/beta2Delta): -0.0723 (inactive)
log fold change Tl+ flux (F380Y/beta4): -0.0323 (inactive)
log fold change Tl+ flux [8]: -0.0624 (inactive)
log fold change Tl+ flux (R275C): -0.0283 (inactive)
log fold change Tl+ flux (R275C/beta1): 0.0522 (inactive)
log fold change Tl+ flux (R275C/beta2Delta): 0.019 (inactive)
log fold change Tl+ flux (R275C/beta4): 0.0353 (inactive)
log fold change Tl+ flux (R275C/Slo1WT/beta2): 0.0468 (inactive)
